Screening data: PubChem BioAssay, several laboratories
Only some compounds are listed: those with a hit (about 4.6% of all), similar ones and a draw of the others.
ADAM17 inh – ADAM17 inhibition, QFRET primary screen; P78536; recombinant ADAM17, EDANS/DABCYL FRET peptide cleavage; inhibition, % at 6.95 µM; 370,000 compounds, 0.83% hits;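 active means inhibition above the mean of compounds lying between control limits plus 3 SD, set per campaign, cut at about 8.5% in these data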;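 further: 0% = DMSO-only wells as the low control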
ADAM10 inh – inhibits human ADAM10; inhibition, % at 7 µM; O14672; recombinant ADAM10, EDANS/DABCYL FRET peptide cleavage, 3 h; AID 720582; 370,000 compounds, 0.62% hits;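 active means inhibition above a per-campaign cutoff equal to the mean of compounds falling between control-based bounds plus 3 SD, cut at about 20% in these data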;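 further: 0% = DMSO wells while the 100% control is not disclosed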
Target sequence (O14672 214-748 limits assumed): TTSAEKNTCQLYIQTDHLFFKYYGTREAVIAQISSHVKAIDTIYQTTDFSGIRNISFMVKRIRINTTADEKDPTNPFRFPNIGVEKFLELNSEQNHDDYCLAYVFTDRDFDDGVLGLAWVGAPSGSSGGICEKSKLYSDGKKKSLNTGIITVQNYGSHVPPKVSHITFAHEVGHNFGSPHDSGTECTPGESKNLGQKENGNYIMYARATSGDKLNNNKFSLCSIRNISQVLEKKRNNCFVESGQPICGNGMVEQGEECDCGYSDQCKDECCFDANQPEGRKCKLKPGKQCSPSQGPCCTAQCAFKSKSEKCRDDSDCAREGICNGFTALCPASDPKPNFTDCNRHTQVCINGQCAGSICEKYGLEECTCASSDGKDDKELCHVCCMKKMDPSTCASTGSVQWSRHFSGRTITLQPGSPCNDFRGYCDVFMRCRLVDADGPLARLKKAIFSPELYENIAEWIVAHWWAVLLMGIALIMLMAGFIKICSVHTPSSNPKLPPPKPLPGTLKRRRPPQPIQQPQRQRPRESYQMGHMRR
proKLK7 act – proKLK7 (human) activation, primary screen; AID 652039; P49862; purified proKLK7, EDANS-DABCYL substrate fluorescence; 100% is mature enzyme control, 0% vehicle; 370,000 compounds, 0.9% hits; activation, % at 7 µM;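 active means activation above the mean of all tested compounds plus 3 SD, computed per campaign excluding outliers beyond control limits, cut at about 13% in these data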
FAS TE block – blocks the thioesterase domain of human fatty acid synthase; 360,000 compounds, 0.67% hits; recombinant FAS-TE, OMFH fluorogenic substrate, fluorescence endpoint; P49327; inhibition, % at 15 µM; AID 602261;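 active means compounds whose normalised, plate-corrected inhibition of enzyme fluorescence in the single-dose primary screen is 50% or more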;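 further: 0% = DMSO with enzyme and 100% = substrate without enzyme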
NR3A LBD binder – modulators (binders) of human NR3A ligand-binding domain | NR3A LBD differential scanning fluorimetry, Tm shift; 0% = protein alone, 100% = glycine-bound protein | Tm shift relative to glycine control, % at 25 µM | 340,000 compounds, 2.5% hits | AID 1259313;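 active means melting temperature shift of at least 10% of the positive control shift, at one fixed dose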
KLK7 act conf – confirmation of human kallikrein-7 zymogen activators; shares compounds with proKLK7 act; activation, % at 7 µM; 3,200 compounds, 68% hits; purified proKLK7, EDANS-DABCYL substrate fluorescence; scaled: vehicle 0, mature enzyme 100;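 active means activation, as change over the incubation, above the mean of all tested compounds plus 3 SD, cut at about 13% in these data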
EDANS interfere – fluorescence interference counter-screen for KLK7 activators | shares compounds with proKLK7 act | EDANS-DABCYL substrate fluorescence interference, no enzyme, 4 h; solvent 0%, active enzyme control 100% | activation, % at 7 µM | 3,200 compounds, 80% hits;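 active means activation above the all-compound mean plus 3 SD, ignoring values outside control-based bounds, cut at about 4.8% in these data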;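 further: value is the 4 h activation minus the activation read at time zero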
EDANS interf – counter-screen for kallikrein-7 activators: EDANS-DABCYL interference, dose response. 250 compounds, 20% hits. EDANS-DABCYL peptide fluorescence interference, no enzyme. EC50, µM. shares compounds with proKLK7 act;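 active means compounds that raise the fluorescence signal in this interference counterscreen, with EC50 at or below 10 µM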;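 further: intact quenched peptide substrate alone read at 355 nm excitation and 520 nm emission; signal is fluorescence gain from T0 to T4 after four hours at room temperature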
The depositor's hits bear a star.

CCN(CC)c1ccc(/C=N/NC(=O)c2ccc3c(c2)OCCO3)cc1 was read as ADAM17 inh -6, ADAM10 inh -27, proKLK7 act 2, FAS TE block 16 and NR3A LBD binder -2.
Screening COC(=O)c1c(-c2ccc(OC)cc2)c2c(c3c4cc(OC)ccc4n(C(=O)c4ccccc4)c13)C(=O)N(C)C2 returned ADAM17 inh -1, ADAM10 inh -21 and proKLK7 act 2.
Screening N#CCSc1ccc2nc(-c3ccccc3)cn2n1 returned ADAM17 inh -349, ADAM10 inh inactive, proKLK7 act 16*, FAS TE block -7, NR3A LBD binder 1, KLK7 act conf 32* and EDANS interfere 32*.
CCOC(=O)[C@]12CCCC3=C1N(CCC3)C(=O)[C@@H](CC(=O)NCCCOC)C2 was read as ADAM17 inh -1, ADAM10 inh 3 and proKLK7 act 0.
`O=C(Nc1c(-c2ccccc2)nc2ncccn12)c1ccc(F)cc1` gave ADAM17 inh -86, ADAM10 inh -298, proKLK7 act 14*, KLK7 act conf 12 and EDANS interfere 11*.
`CCOC(=O)C1=C(C)OC(N)=C(C#N)C1c1cc2c(cc1[N+](=O)[O-])OCO2` (stereo unspecified) gave ADAM17 inh -346, ADAM10 inh inactive, proKLK7 act 29*, FAS TE block -4, NR3A LBD binder -3, KLK7 act conf 15* and EDANS interfere 15*.
`CCOC(=O)C1=C(C)Nc2ccccc2N/C1=N\S(=O)(=O)c1cccc(Cl)c1` gave ADAM17 inh -1, ADAM10 inh -6, proKLK7 act 0, FAS TE block -3 and NR3A LBD binder -3.
For O=c1c2ccccc2c(/C=N/NS(=O)(=O)c2ccccc2)c(O)n1-c1ccccn1 the results were ADAM17 inh -44, ADAM10 inh -140, proKLK7 act 46*, FAS TE block -16, NR3A LBD binder 0, KLK7 act conf 92* and EDANS interfere 94*.
Screening CC(=O)Oc1ccc2c(=O)c(N3C(=O)c4ccccc4C3=O)c(C)oc2c1 returned ADAM17 inh -79, ADAM10 inh -230, proKLK7 act 151*, FAS TE block -7, NR3A LBD binder -1, KLK7 act conf 166* and EDANS interfere 164*.
Screening COc1ccc(-n2nc(N)c(C(N)=O)n2)cc1 returned ADAM17 inh inactive, ADAM10 inh inactive, proKLK7 act 26*, FAS TE block -3, NR3A LBD binder 0, KLK7 act conf 23* and EDANS interfere 21*.
`CN(C)Cc1c(O)ccc2c(=O)c(-c3ccc(Cl)cc3)coc12` gave ADAM17 inh -275, ADAM10 inh inactive, proKLK7 act 33*, FAS TE block 0, NR3A LBD binder -2, KLK7 act conf 39* and EDANS interfere 37*.
COc1ccc(/C=C/C(Cc2cccc(C(C)=O)c2)c2ccc(C)cc2)cc1 (stereo unspecified) was read as ADAM17 inh 3, ADAM10 inh 1 and proKLK7 act 0.
Cn1cccc1C(=O)N1CCN(S(=O)(=O)c2cccs2)CC1 was read as ADAM17 inh -3, ADAM10 inh -5 and proKLK7 act 0.
CCCC(=O)Nc1ccc2nn(-c3ccc(OC)cc3)nc2c1 was read as ADAM17 inh inactive, ADAM10 inh inactive, proKLK7 act 18*, FAS TE block 18, NR3A LBD binder 8, KLK7 act conf 35*, EDANS interfere -4 and EDANS interf >70.
For O=C(CSc1nc2ccccc2s1)Nc1ccc(N2CCOCC2)c(Cl)c1 the results were ADAM17 inh 4, ADAM10 inh -3, proKLK7 act 1, FAS TE block 18 and NR3A LBD binder 6.
For Cc1c(OC(=O)CNC(=O)OC(C)(C)C)ccc2c3c(c(=O)oc12)CCC3 the results were ADAM17 inh inactive, ADAM10 inh inactive, proKLK7 act 418*, FAS TE block 7, NR3A LBD binder 2, KLK7 act conf 463* and EDANS interfere 485*.
Cc1ccc(-c2c(NC(=O)c3ccccc3)nc3ncccn23)cc1 was read as ADAM17 inh -94, ADAM10 inh -332 and proKLK7 act 8.
CCOC(=O)CC(=O)CSc1nc(C)cc(-c2cccnc2)c1C#N was read as ADAM17 inh -9, ADAM10 inh -24, proKLK7 act 35*, FAS TE block -4, NR3A LBD binder -2, KLK7 act conf 98*, EDANS interfere 72* and EDANS interf 5.5*.
COc1ccc(-n2nc3ccc(N)cc3n2)cc1 was read as ADAM17 inh -228, ADAM10 inh inactive, proKLK7 act 99*, FAS TE block -3, KLK7 act conf 77* and EDANS interfere 82*.
Cc1cccn2c(=O)c3cc(C(=O)NC4CCCC4)c(=N)n(CCCN4CCOCC4)c3nc12 was read as ADAM17 inh inactive, ADAM10 inh inactive, proKLK7 act 35*, FAS TE block -3, NR3A LBD binder 1, KLK7 act conf 9 and EDANS interfere 12*.
COc1ccc(CCNC(=O)Cc2cccs2)cc1 was read as ADAM17 inh -2, ADAM10 inh 8, proKLK7 act 0, FAS TE block -15 and NR3A LBD binder -2.
Cc1ccc(C(=O)Nc2cccc([N+](=O)[O-])c2)cc1S(=O)(=O)Nc1ccc(C(=O)O)cc1 was read as ADAM17 inh -3, ADAM10 inh -7, proKLK7 act -1, FAS TE block 3 and NR3A LBD binder 7.
Screening C[C@H]1[C@@H](OC(=O)NCc2ccc(C(F)(F)F)cc2)CC[C@@]23CCCN2C(=O)CCC[C@@H]13 returned ADAM17 inh 1 and ADAM10 inh 5.
Screening CCCCc1ccc(NC(=S)Nc2cccnc2)cc1 returned ADAM17 inh 0, ADAM10 inh 2, proKLK7 act 0, FAS TE block -1 and NR3A LBD binder -26.
